According to PubChem BioAssay (EPA / NIEHS):
Records with an inconclusive call do not appear. The source made the active and inactive calls. The calls were made as follows: active = hit-call score of the fitted dose curve at least 0.9, where 1 is the maximum; inconclusive = response in the unintended direction; inactive = score below 0.9.

assay: CCTE_Shafer_MEA_acute_LDH: CCTE's Lactate Dehydrogenase Assay for Cytotoxicity in the Neural Acute Assay, Shafer Lab (AID 2284086);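 also: active means LDH release rises above DMSO vehicle level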
Description: CCTE_Shafer_MEA_acute assay is conducted using Axion Biosystems 48 well microelectrode array (MEA) plates and Maestro recording system. Each well of the MEA plate contains a grid of 16 microelectrodes embedded in the culture surface. Electrically active cells, such as neurons, can be cultured over the electrodes, and electrical activity in these cells can be recorded extracellularly. The spontaneous firing of neurons is captured from each electrode on a microsecond timescale providing both temporally and spatially precise data. […] The CCTE_Shafer_MEA_acute assay uses primary cultures of rat cortical neurons. As these cultures mature over time, neural networks develop functional activity and form cohesive networks in which electrical activity can be highly coordinated. Baseline 40-minute recordings are made on days post-plating 13 or 15, followed by a secondary 40-minute recording after chemical exposure.CCTE_Shafer_MEA_acute_LDH is a component of the CCTE_Shafer_MEA_acute assay. It measures the lactate dehydrogenase enzyme activity using spectrophotometry.Data from the assay component CCTE_Shafer_MEA_acute_LDH was analyzed into 1 assay endpoint. This assay endpoint, CCTE_Shafer_MEA_acute_LDH, was analyzed in the positive analysis fitting direction relative to DMSO as the negative control and baseline of activity. Using a type of viability reporter, gain-of-signal activity can be used to understand cell viability.
Immediately following the 40 min recording in the presence of compounds, 50 uL of media was removed from each well and transferred to a sterile 96-well plate. This was used to determine LDH released from cells during compound exposure using a kit from Promega where absorbance was determined in a Molecular Devices VersaMax plate reader at 490 nm.

Q: Which outcome does the source give for O=C(O)C(Cl)(Cl)Cl here?
A: Its outcome is “inactive”.

Q: With CC(=O)OC(c1ccccc1)C(Cl)(Cl)Cl (stereo not given) as the compound, how does the outcome read?
A: The outcome was “inactive”.

Q: For C[C@]12CCC(=O)C[C@@H]1CC[C@@H]1[C@@H]2CC[C@]2(C)[C@@H](O)CC[C@@H]12, which outcome is on record?
A: The outcome was “inactive”.

Q: For CCC(C)(C)c1ccc(O)c(C(C)(C)CC)c1, which outcome is on record?
A: Its outcome is “inactive”.

Q: For O=C(O)C(F)(F)C(F)(F)C(F)(F)C(F)(F)C(F)(F)C(F)(F)C(F)(F)C(F)(F)C(F)(F)C(F)(F)F, which outcome is on record?
A: Its outcome is “inactive”.

Q: Which outcome does the source give for O=C1C2(Cl)C3(Cl)C4(Cl)C(Cl)(Cl)C5(Cl)C3(Cl)C1(Cl)C5(Cl)C24Cl (stereo not given) here?
A: The outcome was “inactive”.

Q: With CC(C)(C)CC(C)(C)c1ccc(O)cc1 as the compound, how does the outcome read?
A: Its outcome is “inactive”.

Q: Which outcome does the source give for COC(=O)Cc1ccccc1 here?
A: The outcome was “inactive”.

Q: With CC(C)(OO)c1ccccc1 as the compound, how does the outcome read?
A: Its outcome is “inactive”.

Q: With O=C(Nc1ccc2[nH]ccc2c1)c1cc2cc(F)ccc2n1Cc1cccc(F)c1 as the compound, how does the outcome read?
A: Its outcome is “inactive”.

Q: Which outcome does the source give for CC(C)(c1ccccc1)c1ccc(O)c(C(C)(C)c2ccccc2)c1 here?
A: Its outcome is “inactive”.

Q: With CC(=O)[O][Hg][c]1ccccc1 as the compound, how does the outcome read?
A: Its outcome is “inactive”.

Q: Which outcome does the source give for CC(C)(C)c1cc(O)ccc1O here?
A: Its outcome is “inactive”.

Q: For C=C(C)C(=O)[O][Sn]([CH2]CCC)([CH2]CCC)[CH2]CCC, which outcome is on record?
A: Its outcome is “inactive”.

Q: Which outcome does the source give for CCCCCCCCc1ccc(O)cc1 here?
A: Its outcome is “inactive”.
